Our source for the binding signal values is paper PMC8384837, “Expanding the binding specificity for RNA recognition by a PUF domain”.

Changes are numbered by the printed parent chain.

Common to all, as to assay: yeast three-hybrid, YBZ-1, SC-Leu-His + 0.5 mM 3-AT, 4 days
Holding throughout (conditions): tags: N-Gal4 AD-HA kept; label: inside an RPR1-promoter hybrid RNA with tandem MS2 sites; ssRNA

One assay concerns the target PUM1 PUF domain R3-GYH (Homo sapiens, UniProt Q14671 828-1176, C935G;R936Y;Q939H). The procedure, abridged: (§1)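 Each repeat of the Pumilio-1 PUF domain was randomized at its three base-contacting residues, and these libraries were co-expressed from a centromeric plasmid with matching RNA elements in strain YBZ-1. After four days on SC-Leu (input) or SC-Leu-His + 0.5 mM 3-AT (selection), the repeat regions were PCR-amplified and Illumina-sequenced. The interaction score compares variant frequency between input and selection as a log change, computed in log2 with a pseudocount of 1 for absent variants.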

Another assay has as its target PUM1 PUF domain R8-RHY (Homo sapiens, UniProt Q14671 828-1176, N1122R;Y1123H;Q1126Y). A digest of the protocol:
as §1

The target of the next assay is PUM1 PUF domain R4-PHA (Homo sapiens, UniProt Q14671 828-1176, N971P;Q975A). The procedure, abridged:
as §1

The target in another assay is PUM1 PUF domain R4-AMC (Homo sapiens, UniProt Q14671 828-1176, N971A;H972M;Q975C). A digest of the protocol: as §1
Another assay addresses PUM1 PUF domain R4-DHG (Homo sapiens, UniProt Q14671 828-1176, N971D;Q975G). A digest of the protocol:
as §1

A further assay concerns the target T1, PUM1 PUF domain R6-VWL (Homo sapiens, UniProt Q14671 828-1176, N1043V;Y1044W;Q1047L).
T1 sequence: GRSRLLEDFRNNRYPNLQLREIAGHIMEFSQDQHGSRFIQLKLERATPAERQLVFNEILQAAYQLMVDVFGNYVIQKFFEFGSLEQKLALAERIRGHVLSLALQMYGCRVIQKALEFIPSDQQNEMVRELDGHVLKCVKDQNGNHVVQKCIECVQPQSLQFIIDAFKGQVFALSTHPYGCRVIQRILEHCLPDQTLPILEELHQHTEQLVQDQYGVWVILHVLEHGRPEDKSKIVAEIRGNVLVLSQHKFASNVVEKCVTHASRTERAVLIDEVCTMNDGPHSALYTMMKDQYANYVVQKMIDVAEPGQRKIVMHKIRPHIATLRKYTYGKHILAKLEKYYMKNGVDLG
A digest of the protocol:
as §1

The target of the next assay is T2, PUM1 PUF domain R6-LWL (Homo sapiens, UniProt Q14671 828-1176, N1043L;Y1044W;Q1047L).
T2 sequence: T1 sequence with V216L
A digest of the protocol: as §1

The target in a further assay is PUM1 PUF domain R5-PRI (Homo sapiens, UniProt Q14671 828-1176, C1007P;Q1011I). The procedure, abridged: as §1
In a further assay the target is PUM1 PUF domain R7-GIR (Homo sapiens, UniProt Q14671 828-1176, S1079G;N1080I;E1083R). A digest of the protocol:
as §1

A further assay addresses PUM1 PUF domain R5-FRG (Homo sapiens, UniProt Q14671 828-1176, C1007F;Q1011G). A digest of the protocol: as §1

Regarding “GGCUAGAACUAGUGGAUCCCCCGGCGCCCGGCGGCUCGAGCCCGGGUAAGUGUAAUUAGUCUGCAUGCCGCCGGGCGCCAUGCCUGCAGGUCGACUCUAGAAAACAUG”, the binding signal with PUM1 PUF domain R3-GYH was 2.58 log2 enrichment (interaction score).

“GGCUAGAACUAGUGGAUCCCCCGGCGCCCGGCGGCUCGAGCCCGGGUAAGCGUAAAUAGUCUGCAUGCCGCCGGGCGCCAUGCCUGCAGGUCGACUCUAGAAAACAUG”: the binding signal with PUM1 PUF domain R8-RHY was 4.97 log2 enrichment (interaction score).

As to “GGCUAGAACUAGUGGAUCCCCCGGCGCCCGGCGGCUCGAGCCCGGGUAAGUGUAUAUAGUCUGCAUGCCGCCGGGCGCCAUGCCUGCAGGUCGACUCUAGAAAACAUG”, the binding signal with PUM1 PUF domain R4-PHA is 6.34 log2 enrichment (interaction score).

Regarding “GGCUAGAACUAGUGGAUCCCCCGGCGCCCGGCGGCUCGAGCCCGGGUAAGUGUACAUAGUCUGCAUGCCGCCGGGCGCCAUGCCUGCAGGUCGACUCUAGAAAACAUG”, the values for the binding signal in the assay with PUM1 PUF domain R4-PHA and with PUM1 PUF domain R4-AMC were 5.37 log2 enrichment (interaction score) and 2.52 log2 enrichment (interaction score), respectively.

With “GGCUAGAACUAGUGGAUCCCCCGGCGCCCGGCGGCUCGAGCCCGGGUAAGUGUAAAUAGUCUGCAUGCCGCCGGGCGCCAUGCCUGCAGGUCGACUCUAGAAAACAUG”, the binding signal in the assay with PUM1 PUF domain R4-DHG was 3.07 log2 enrichment (interaction score); with PUM1 PUF domain R6-VWL, 4.01 log2 enrichment (interaction score); in the assay with PUM1 PUF domain R6-LWL, 3.89 log2 enrichment (interaction score); in the assay with PUM1 PUF domain R4-PHA it was 6.46 log2 enrichment (interaction score); in the assay with PUM1 PUF domain R5-PRI it was 4.45 log2 enrichment (interaction score); in the assay with PUM1 PUF domain R4-AMC, 3.21 log2 enrichment (interaction score).

Turning to “GGCUAGAACUAGUGGAUCCCCCGGCGCCCGGCGGCUCGAGCCCGGGUAAGUUUAAAUAGUCUGCAUGCCGCCGGGCGCCAUGCCUGCAGGUCGACUCUAGAAAACAUG”, in the assay with PUM1 PUF domain R7-GIR, the binding signal was 3.02 log2 enrichment (interaction score).

Turning to “GGCUAGAACUAGUGGAUCCCCCGGCGCCCGGCGGCUCGAGCCCGGGUAAGUGUUAAUAGUCUGCAUGCCGCCGGGCGCCAUGCCUGCAGGUCGACUCUAGAAAACAUG”, the binding signal with PUM1 PUF domain R5-FRG was 2.88 log2 enrichment (interaction score).

For the sequence “GGCUAGAACUAGUGGAUCCCCCGGCGCCCGGCGGCUCGAGCCCGGGUAAGUGUCAAUAGUCUGCAUGCCGCCGGGCGCCAUGCCUGCAGGUCGACUCUAGAAAACAUG”, the binding signal with PUM1 PUF domain R5-FRG was 2.42 log2 enrichment (interaction score).
